The values below come from PubChem BioAssay.

A short description of experiment [1]: yeast TOR pathway RPL19A-GFP modulators, primary screen, cell-based, S. cerevisiae, multiplex flow cytometry (AID 1862; in the data active = percent of DMSO control GFP below about 86%;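 note: lower values mimic rapamycin by blocking the RPL19A rise seen in DMSO cells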). The settings on record: S. cerevisiae RPL19A-GFP strain, flow cytometry fluorescence, 3 h; at 10 µM; stronger effect = lower value. A general note: A flow cytometer gives signals particle by particle.
Experiment [2] in a line: modulators of MEP2-GFP levels in yeast, primary screen, S. cerevisiae, multiplex flow cytometry (AID 1867;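 active = GFP response, as percent of the DMSO control, above the screen-wide mean plus 3 SD, about 139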;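 note: median GFP channel fluorescence of barcode-gated MEP2-GFP cells measured by flow cytometry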). The settings on record: S. cerevisiae MEP2-GFP strain, 3 h, at 10 µM, stronger effect = higher value, 100% means same as DMSO wells.
A short description of experiment [3]: modulators of CIT2-GFP expression in yeast, primary screen, S. cerevisiae, GFP fusion, multiplex flow cytometry (AID 1870;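 active = percent response above a set limit, the screen-wide mean plus 3 SD, cut at about 130% in these data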;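 note: barcoded CIT2-GFP strain pooled with four other GFP strains with rapamycin as positive control; median GFP fluorescence per well over plate mean of DMSO wells so 100% = DMSO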). The conditions noted are these: 3 h, at 10 µM, stronger effect = higher value.
The nature of experiment [4]: modulators of LAP4-GFP expression in yeast, primary screen, S. cerevisiae, multiplex flow cytometry (AID 1873). The conditions noted are these: 3 h, at 10 µM, stronger effect = higher value.
Experiment [5] is described as follows: modulators of AGP1-GFP expression in yeast TOR pathway, primary screen, cell-based, multiplex flow cytometry, S. cerevisiae (AID 1887;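 active = GFP signal above the screen-wide mean plus 3 SD, that is over about 124.5% of the solvent control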;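 note: AGP1-GFP fusion strain of S. cerevisiae within a five-strain barcoded multiplex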). The conditions noted are these: 3 h, at 10 µM, stronger effect = higher value.
Experiment [6] is described as follows: inhibitors of CD8+ T cell-vesicle binding, pilot screen, LFA-1/ICAM-1 modulator project, MLPCN validation set, flow cytometry (AID 2523;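 active = response below a set limit, under 55% cells CD8-positive and vesicle-bound, and CD8 cells' 90th-percentile brightness under 279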;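 for vesicle binding response: mean PE anti-B7-1 fluorescence of CD8+ cells relative to row control; 100% = QL9-loaded vesicles with DMSO vehicle in the same plate row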). The settings on record: 2C mouse CD8+ T cells, at 7 µM, stronger effect = lower value; double positive events: measured here: CD8+/vesicle+ event percentage.
Experiment [7] deals with Integrin beta-1 (Homo sapiens) + Integrin alpha-4 (Homo sapiens) (UniProt P13612+P05556). Briefly: inhibition of HUTS-21 binding to VLA-4, pilot screen, VLA-4 allosteric modulator project, U937 cells, HUTS-21 mAb, flow cytometry, validation set (AID 2674;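 active = inhibition above 50%, about 3 SD of the validation set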;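 note: antibody binding induced by the VLA-4 ligand LDV present at three times its Kd; 0% = LDV ligand with antibody and no compound and 100% = antibody without LDV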). The conditions noted are these: HUTS-21 LIBS mAb binding, at 6.7 µM, stronger effect = higher value, binding induced by LDV ligand.

Experiment [8] is described as follows: superoxide lowering in aged yeast cells, pilot screen, validation compound set (AID 2706;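 active = superoxide response below 65% of plate, a cut near 3 SD across the whole screen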;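 note: yeast exposed to compound for one week at 30 degrees C before staining; 100% = mean of all compound wells on the same plate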). The settings on record: S. cerevisiae aging, superoxide DHE fluorescence; at 10 µM; stronger effect = lower value.
The target of experiment [9] is Beta-adrenergic receptor kinase 1 (Homo sapiens) (UniProt P25098). The experiment can be described thus: GRK2 binders displacing RNA aptamer, biochemical, validation, human GRK2, bead flow cytometry (AID 488806;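 active = aptamer binding inhibition above 30%, about 3 SD of noise from non-fluorescent compounds; inactive = inhibition at or below 30%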). The conditions noted are these: bead-bound GRK2, FAM-aptamer displacement, at 10 µM, stronger effect = higher value.
Experiment [10] addresses Beta-2 adrenergic receptor (Homo sapiens) (UniProt P07550). Briefly: beta2AR agonists driving receptor internalization, pilot screen, cell-based, FAP fluorogen, flow cytometry, validation set (AID 504459;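 active = percent response above 42, roughly 3 SD of non-fluorescent test compounds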;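 note: agonist-driven loss of surface beta2AR via internalization measured by FAP dye flow cytometry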). The conditions noted are these: Am2.2-beta2AR cells, FAP surface receptor flow cytometry; at 10 µM; stronger effect = higher value.
Experiment [11] addresses AP-2 complex subunit beta (Homo sapiens) (UniProt P63010). Briefly: inhibitors of arrestin peptide binding to AP2, pilot screen, biochemical, validation set, GST-AP2 beads, flow cytometry (AID 504541;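 active = inhibition above 54%, about 3 SD of non-fluorescent compounds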;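 note: AP2 carries R879A mutation and is captured from E. coli lysate; bead-bound FITC arrestin peptide fluorescence measuring arrestin peptide binding to AP2; 0% = DMSO wells and 100% = excess unlabeled arrestin peptide control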). The conditions noted are these: FITC arrestin peptide, at 10 µM, stronger effect = higher value, AP2 beta2 appendage fragment, R879A mutant.
Experiment [12] can be described thus: yeast V-ATPase proton transport modulators, S. cerevisiae, pHLuorin, HTS validation (AID 504600; in the data active = response above about 15%;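 note: plate controls were DMSO for no effect and reference compound for full effect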). The settings on record: S. cerevisiae pHLuorin cytosolic pH, at 10 µM, stronger effect = higher value.
For experiment [13], the system named is anti-desmoglein-3 scFv antibody binding to human DSG3. The experiment can be described thus: inhibitors of anti-DSG3 scFv binding to DSG3, pilot screen, biochemical, validation compound set, bead-based, flow cytometry (AID 588368;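 active = binding below the plate cutoff, the plate median minus 3 SD, with a reading above zero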;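 note: signal is the median channel fluorescence of bead-bound GFP antibody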). The settings on record: Protein G beads, DSG3-Fc, scFv-GFP binding, at 10 µM, stronger effect = lower value.
Experiment [14] can be described thus: inhibitors of fungal efflux pumps CDR1, CDR2, MDR1, pilot screen, validation compound set, multiplex, phenotypic (AID 588506;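 active = efflux inhibition above 0.42, the validation set average plus 4 SD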;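 note: Nile Red retained in cells so higher fluorescence means more efflux inhibition; 0 = negative control wells and 1 = enniatin B 25 µM full block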). The settings on record: S. cerevisiae pump-expressing triplex, Nile Red efflux flow cytometry; at 10 µM; stronger effect = higher value; the pumps come from Candida albicans.
For experiment [15], the target named is ATP-binding cassette sub-family B member 6 (Homo sapiens) (UniProt Q9NP58). Briefly: ABCB6 transporter inhibitors, pilot screen, K562-ABCB6 cells, flow cytometry, validation set (AID 588550;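 active = inhibition above the screen-wide mean plus 3 SD, about 51%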;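 note: 0% = DMSO wells and 100% = benzethonium chloride 70 µM positive control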). The conditions noted are these: K562-ABCB6 porphyrin accumulation, 1 h, at 10 µM, stronger effect = higher value.
Experiment [16] in a line: promoters of myeloid differentiation in arrested cells, primary screen, cell-based, GFP/MAC1 double positive, flow cytometry, validation set (AID 588685;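 active = differentiation response of at least 50%, scaled between solvent and reference control, from cells with both markers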;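 note: compound exposure lasts four days before antibody staining and flow analysis; 0% = DMSO wells and 100% = 5 µM fulvestrant positive control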). The settings on record: ER-HoxA9 marrow cells, stronger effect = higher value, normalized: vehicle 0, fulvestrant 100.

Molecules are shown by their SMILES. Inconclusive results are not listed. Calls of active or inactive are those of the source.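 Rule for the calls, unless noted: active = GFP signal, as percent of the solvent control, above the screen mean plus 3 SD, about 149; inconclusive = no reading because the compound's own fluorescence upset strain identification; inactive = the rest.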

Integrin beta-1 (Homo sapiens) + Integrin alpha-4 (Homo sapiens), sequence (P05556 whole entry, looked up): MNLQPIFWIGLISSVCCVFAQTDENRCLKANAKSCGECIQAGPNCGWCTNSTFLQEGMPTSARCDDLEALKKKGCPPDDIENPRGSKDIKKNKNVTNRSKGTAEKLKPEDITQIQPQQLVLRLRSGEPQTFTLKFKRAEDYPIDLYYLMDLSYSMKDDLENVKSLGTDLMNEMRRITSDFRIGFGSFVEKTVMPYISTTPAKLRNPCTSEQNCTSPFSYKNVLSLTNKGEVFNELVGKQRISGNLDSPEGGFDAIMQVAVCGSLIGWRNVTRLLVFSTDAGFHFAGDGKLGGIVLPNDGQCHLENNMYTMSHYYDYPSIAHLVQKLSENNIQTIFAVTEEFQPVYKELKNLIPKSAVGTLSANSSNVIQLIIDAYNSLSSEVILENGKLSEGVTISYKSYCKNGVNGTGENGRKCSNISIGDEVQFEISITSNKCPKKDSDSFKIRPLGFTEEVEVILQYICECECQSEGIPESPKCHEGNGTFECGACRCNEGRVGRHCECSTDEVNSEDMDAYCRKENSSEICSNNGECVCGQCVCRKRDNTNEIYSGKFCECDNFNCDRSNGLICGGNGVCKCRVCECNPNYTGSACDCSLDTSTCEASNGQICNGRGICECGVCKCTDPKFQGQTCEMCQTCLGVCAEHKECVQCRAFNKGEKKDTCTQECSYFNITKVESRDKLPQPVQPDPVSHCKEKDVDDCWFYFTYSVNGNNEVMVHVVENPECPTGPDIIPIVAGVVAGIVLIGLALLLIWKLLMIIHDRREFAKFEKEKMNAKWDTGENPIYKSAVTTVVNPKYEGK
Integrin beta-1 (Homo sapiens) + Integrin alpha-4 (Homo sapiens), sequence (P13612 whole entry, looked up): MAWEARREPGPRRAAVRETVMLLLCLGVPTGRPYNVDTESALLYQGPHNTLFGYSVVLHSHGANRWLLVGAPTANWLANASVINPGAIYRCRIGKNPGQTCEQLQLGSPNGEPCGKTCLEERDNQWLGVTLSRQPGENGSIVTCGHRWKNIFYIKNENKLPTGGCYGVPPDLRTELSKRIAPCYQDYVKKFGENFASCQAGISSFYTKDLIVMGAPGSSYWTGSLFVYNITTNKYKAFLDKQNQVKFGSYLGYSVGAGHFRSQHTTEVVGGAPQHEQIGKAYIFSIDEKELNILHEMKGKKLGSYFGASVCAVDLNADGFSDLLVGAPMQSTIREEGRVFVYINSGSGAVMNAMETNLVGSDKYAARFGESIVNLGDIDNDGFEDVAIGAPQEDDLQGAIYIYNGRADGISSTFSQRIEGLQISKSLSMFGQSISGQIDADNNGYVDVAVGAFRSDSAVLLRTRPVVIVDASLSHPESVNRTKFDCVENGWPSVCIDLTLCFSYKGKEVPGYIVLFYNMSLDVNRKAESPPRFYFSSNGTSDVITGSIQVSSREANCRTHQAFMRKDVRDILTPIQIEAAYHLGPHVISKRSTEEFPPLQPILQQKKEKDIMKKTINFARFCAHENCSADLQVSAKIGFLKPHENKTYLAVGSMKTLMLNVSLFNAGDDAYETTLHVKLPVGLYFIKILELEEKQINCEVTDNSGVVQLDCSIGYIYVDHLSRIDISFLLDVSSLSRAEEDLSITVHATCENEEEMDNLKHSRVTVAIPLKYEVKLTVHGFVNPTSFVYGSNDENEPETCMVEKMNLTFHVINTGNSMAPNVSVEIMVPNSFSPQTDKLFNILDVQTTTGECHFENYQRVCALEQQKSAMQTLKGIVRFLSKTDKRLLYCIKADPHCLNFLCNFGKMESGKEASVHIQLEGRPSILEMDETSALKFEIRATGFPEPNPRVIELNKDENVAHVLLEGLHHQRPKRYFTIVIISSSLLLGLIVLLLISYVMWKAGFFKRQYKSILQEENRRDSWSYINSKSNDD
ATP-binding cassette sub-family B member 6 (Homo sapiens), sequence (Q9NP58 whole entry, looked up): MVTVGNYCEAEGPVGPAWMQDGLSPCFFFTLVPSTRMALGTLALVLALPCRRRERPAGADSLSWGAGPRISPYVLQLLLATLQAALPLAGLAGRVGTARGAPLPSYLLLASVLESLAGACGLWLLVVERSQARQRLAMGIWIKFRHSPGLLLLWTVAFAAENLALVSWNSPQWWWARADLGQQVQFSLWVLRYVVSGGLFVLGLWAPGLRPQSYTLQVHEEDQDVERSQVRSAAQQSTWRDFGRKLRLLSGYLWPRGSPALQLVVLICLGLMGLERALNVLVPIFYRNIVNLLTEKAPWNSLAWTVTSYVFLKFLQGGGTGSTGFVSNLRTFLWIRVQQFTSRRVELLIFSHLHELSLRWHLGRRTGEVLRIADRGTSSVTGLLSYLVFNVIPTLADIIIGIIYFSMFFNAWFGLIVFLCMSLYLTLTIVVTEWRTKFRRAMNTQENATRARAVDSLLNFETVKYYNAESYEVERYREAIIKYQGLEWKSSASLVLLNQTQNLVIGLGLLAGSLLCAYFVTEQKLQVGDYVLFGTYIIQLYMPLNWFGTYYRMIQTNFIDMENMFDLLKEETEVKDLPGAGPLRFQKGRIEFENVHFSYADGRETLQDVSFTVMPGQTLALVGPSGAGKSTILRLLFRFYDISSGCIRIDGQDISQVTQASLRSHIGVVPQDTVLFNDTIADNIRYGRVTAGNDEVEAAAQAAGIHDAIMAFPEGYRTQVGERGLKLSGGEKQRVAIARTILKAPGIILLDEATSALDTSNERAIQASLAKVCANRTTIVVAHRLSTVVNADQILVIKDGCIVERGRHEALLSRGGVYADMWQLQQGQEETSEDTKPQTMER
Beta-adrenergic receptor kinase 1 (Homo sapiens), sequence (P25098 whole entry, looked up): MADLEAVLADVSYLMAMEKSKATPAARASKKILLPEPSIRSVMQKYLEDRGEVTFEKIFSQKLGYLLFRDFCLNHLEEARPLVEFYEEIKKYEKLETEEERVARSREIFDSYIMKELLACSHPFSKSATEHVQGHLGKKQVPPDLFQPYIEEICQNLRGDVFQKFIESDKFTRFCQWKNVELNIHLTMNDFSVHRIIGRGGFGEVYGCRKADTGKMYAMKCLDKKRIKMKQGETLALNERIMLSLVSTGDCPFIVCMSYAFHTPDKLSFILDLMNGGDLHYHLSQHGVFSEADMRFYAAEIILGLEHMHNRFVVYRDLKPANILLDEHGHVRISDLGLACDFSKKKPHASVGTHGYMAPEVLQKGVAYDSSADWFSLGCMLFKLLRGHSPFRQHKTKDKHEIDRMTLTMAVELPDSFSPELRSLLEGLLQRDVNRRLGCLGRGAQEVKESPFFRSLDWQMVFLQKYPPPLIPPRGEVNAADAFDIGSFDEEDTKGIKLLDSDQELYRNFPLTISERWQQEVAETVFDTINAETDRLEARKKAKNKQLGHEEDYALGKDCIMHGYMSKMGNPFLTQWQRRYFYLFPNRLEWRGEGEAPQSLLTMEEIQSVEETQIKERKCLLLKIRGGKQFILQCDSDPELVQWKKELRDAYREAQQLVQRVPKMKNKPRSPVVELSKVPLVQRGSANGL
Beta-2 adrenergic receptor (Homo sapiens), sequence (P07550 whole entry, looked up): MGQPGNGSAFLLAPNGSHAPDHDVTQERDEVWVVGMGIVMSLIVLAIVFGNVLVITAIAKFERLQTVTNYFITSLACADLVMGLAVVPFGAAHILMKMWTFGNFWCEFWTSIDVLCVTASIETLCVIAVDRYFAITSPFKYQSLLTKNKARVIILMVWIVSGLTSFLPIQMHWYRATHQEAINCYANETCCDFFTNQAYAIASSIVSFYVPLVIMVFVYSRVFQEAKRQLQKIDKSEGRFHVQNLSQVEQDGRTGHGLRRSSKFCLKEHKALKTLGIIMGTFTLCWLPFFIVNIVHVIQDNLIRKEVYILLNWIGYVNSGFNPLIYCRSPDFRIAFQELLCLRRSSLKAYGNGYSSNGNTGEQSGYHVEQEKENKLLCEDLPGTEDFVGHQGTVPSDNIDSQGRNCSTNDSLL
AP-2 complex subunit beta (Homo sapiens), sequence (P63010 whole entry, looked up, the tested form may be a part, one chain of several): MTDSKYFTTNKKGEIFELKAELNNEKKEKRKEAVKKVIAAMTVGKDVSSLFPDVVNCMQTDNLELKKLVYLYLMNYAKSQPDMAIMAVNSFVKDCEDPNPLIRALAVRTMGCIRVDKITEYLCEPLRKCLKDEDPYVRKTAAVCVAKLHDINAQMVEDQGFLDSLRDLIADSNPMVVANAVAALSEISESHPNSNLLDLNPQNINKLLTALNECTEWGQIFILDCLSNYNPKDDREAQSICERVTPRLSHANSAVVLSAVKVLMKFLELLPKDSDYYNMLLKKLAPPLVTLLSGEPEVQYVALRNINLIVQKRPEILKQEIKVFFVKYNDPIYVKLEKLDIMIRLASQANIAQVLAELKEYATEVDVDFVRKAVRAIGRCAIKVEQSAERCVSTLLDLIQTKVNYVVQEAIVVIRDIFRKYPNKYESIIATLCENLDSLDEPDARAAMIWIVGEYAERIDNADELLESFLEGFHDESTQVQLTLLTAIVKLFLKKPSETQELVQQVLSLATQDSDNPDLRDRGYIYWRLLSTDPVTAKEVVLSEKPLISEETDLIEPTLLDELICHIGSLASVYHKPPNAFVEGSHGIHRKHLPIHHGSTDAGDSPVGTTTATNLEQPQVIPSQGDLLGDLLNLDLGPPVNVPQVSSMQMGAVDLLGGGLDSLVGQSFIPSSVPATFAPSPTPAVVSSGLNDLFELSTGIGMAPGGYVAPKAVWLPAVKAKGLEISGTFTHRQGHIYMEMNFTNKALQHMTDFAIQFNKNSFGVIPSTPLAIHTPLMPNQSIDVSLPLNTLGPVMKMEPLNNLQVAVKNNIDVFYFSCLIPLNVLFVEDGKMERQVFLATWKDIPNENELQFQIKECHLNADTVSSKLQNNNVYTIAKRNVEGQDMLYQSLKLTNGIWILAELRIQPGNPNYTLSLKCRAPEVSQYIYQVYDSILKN

The term inhibition denotes the relative decrease from the control value, in per cent. For `CC(=O)CC(c1ccc([N+](=O)[O-])cc1)c1c(O)c2ccccc2oc1=O` (stereo not drawn), the percent of DMSO control GFP in [1] is 107% (inactive). Besides, the GFP response vs DMSO was 105% (inactive) in [2] and 118% (inactive) in experiment [4]. Also, in [3], the percent response of DMSO control was 105% (inactive). Besides, in experiment [5], the GFP response, % of DMSO is 114% (inactive). Further, in experiment [6], the double positive events was determined as 60.4%. The vesicle binding response in experiment [6] is 115% (inactive). The inhibition in experiment [7] is -5.11% (inactive); in [11], 1.39% (inactive); in experiment [15], 2% (inactive). In addition, the superoxide response (% of plate) in [8] was 105% (inactive). In addition, the aptamer binding inhibition in experiment [9] was -1% (inactive). For the same compound, the response in experiment [10] was -6.11% (inactive); in [12], 1.39% (inactive). The binding (% of control) in [13] is 99% (inactive). Besides, the efflux inhibition (fraction of control) in experiment [14] was 0.4 (inactive). For the same compound, in experiment [16], the differentiation response was -11.9% (inactive).

Take `CCN1CCn2c3c(c4cc(Cl)ccc42)CCCC31` (stereo not drawn): in [1], the percent of DMSO control GFP is 99.3% (inactive). In addition, the results for the GFP response vs DMSO in experiment [2] and in experiment [4] were 102% (inactive) and 107% (inactive), respectively. The percent response of DMSO control in [3] was 97.7% (inactive). The GFP response, % of DMSO in experiment [5] is 116% (inactive). In addition, the double positive events in experiment [6] turned out to be 62.3%. Besides, the vesicle binding response in [6] is 154% (inactive). The values for the inhibition in experiment [7], in experiment [11] and in experiment [15] were -10.5% (inactive), -7.04% (inactive) and -8% (inactive), respectively. Moreover, the superoxide response (% of plate) in experiment [8] is 106% (inactive). The aptamer binding inhibition in experiment [9] is 5% (inactive). The response in experiment [10] was -10.7% (inactive); in [12], 3% (inactive). Besides, the binding (% of control) in [13] is 104% (inactive). The efflux inhibition (fraction of control) in experiment [14] is -0.09 (inactive). In addition, the differentiation response in experiment [16] is -21.7% (inactive).

As to `COc1ccc(OC)c(NC2=C(Cl)C(=O)N(Cc3ccccc3)C2=O)c1`, the percent of DMSO control GFP in [1] was 104% (inactive). The GFP response vs DMSO in experiment [2] is 105% (inactive); in experiment [4] it was 103% (inactive). For the same compound, the percent response of DMSO control in [3] is 103% (inactive). In addition, the GFP response, % of DMSO in experiment [5] is 99.8% (inactive). For the same compound, the double positive events in experiment [6] is 59.3%. Further, the vesicle binding response in experiment [6] is 98% (inactive). Also, the inhibition in [7] is 4.27% (inactive); in experiment [11] it was 5.66% (inactive); in [15], 0% (inactive). In addition, the superoxide response (% of plate) in experiment [8] is 99.4% (inactive). The aptamer binding inhibition in experiment [9] is 0% (inactive). Moreover, the response is 3% (inactive) in [10] and 2.16% (inactive) in [12]. For the same compound, the binding (% of control) in experiment [13] was 107% (inactive). Also, in experiment [14], the efflux inhibition (fraction of control) was -0.075 (inactive). Further, the differentiation response in [16] is -11.9% (inactive).

As for `Cc1cccc(N2CCN(C(=S)c3ccccc3)CC2)c1`, in experiment [1], the percent of DMSO control GFP is 100% (inactive). For the same compound, the GFP response vs DMSO was 108% (inactive) in [2] and 88.7% (inactive) in experiment [4]. For the same compound, in experiment [3], the percent response of DMSO control was 100% (inactive). Moreover, the GFP response, % of DMSO in experiment [5] was 90.8% (inactive). In [6], the double positive events amounted to 63.1%. The vesicle binding response in experiment [6] was 5220% (inactive). Besides, the results for the inhibition in [7], in experiment [11] and in experiment [15] were -4.6% (inactive), -6.82% (inactive) and 2% (inactive), respectively. For the same compound, in experiment [8], the superoxide response (% of plate) was 101% (inactive). The aptamer binding inhibition in experiment [9] was 0% (inactive). The values for the response in experiment [10] and in experiment [12] were -1.25% (inactive) and 1.76% (inactive), respectively. In experiment [13], the binding (% of control) was 95.3% (inactive). Moreover, the efflux inhibition (fraction of control) in experiment [14] was -0.14 (inactive). Further, in experiment [16], the differentiation response is -8.55% (inactive).
